The list is not random: actives were taken first. Their share in the collection is about 2.1%.
Abeta rescue – A-beta toxicity reversal in yeast; 410,000 compounds, 0.063% hits; yeast expressing A-beta42, growth rescue, OD600, 48 h; response scale: 0% DMSO, 100% iron-clioquinol control; Potency, µM (series often up to 46.1 µM), actives largely listed as activators; also: nearly all actives have a fitted effect of over 55% in size
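Growth rescue measured by 600 nm absorbance after 48 h yeast culture at 30 C with compound. Values normalized between DMSO and an equimolar ferric chloride plus clioquinol control.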
aSyn rescue – inhibitors of alpha-synuclein toxicity in yeast | Yeast expressing alpha-synuclein, growth rescue, BacTiter-Glo, 24 h | Potency, µM (doses to about 46.1 µM), for inactives: top-dose growth rescue (activation), most hits filed as activators | 370,000 compounds, 0.14% hits; also: % of control where 0% means no effect; nearly all actives have a fitted effect of over 65% in size
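Readout is rescue of growth in alpha-synuclein-expressing yeast, so inhibitors of toxicity appear as activators. Growth after 24 hr at 30 deg C in galactose medium is quantified by luminescence.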
TDP43 rescue – rescues yeast growth from TDP-43 toxicity; TDP-43 expressing yeast growth rescue, BacTiter-Glo, 24 h; Potency, µM (doses to about 46.1 µM), inactives show at the highest dose growth rescue (activation), most hits filed as activators; 410,000 compounds, 1.8% hits; also: % of control where 0% means no effect; nearly all actives have a fitted effect of over 50% in size
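Yeast cells expressing TDP-43 under galactose induction are exposed to compounds for 24 hr at 30 deg C. BacTiter-Glo luminescence measures growth, so protective compounds score as activators.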
FUS yeast rescue – FUS proteinopathy suppression in yeast; S. cerevisiae FUS-expressing, growth rescue, OD600, 24 h; Potency, µM (top dose mostly 76.6 µM), most hits filed as activators; 390,000 compounds, 0.24% hits; AID 1347120;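 also: plate controls were DMSO vehicle for no effect and reference control for full effect; nearly all actives have a fitted effect of over 55% in size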
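Galactose (2%) drives FUS expression in yeast precultured in raffinose; seeding density OD 0.005. Test compounds incubated 24hr at 30C and 99% humidity before absorbance at 600 nm was measured.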
* marks the source's active call; other numbers are inactive results; [ ] = remark or other dose. Calls follow the shape of the dose curve; as a rule, active = well fitted curve in the direction sought with a large enough effect; inconclusive = small, poorly fitted or top-dose-only effect, or another doubt; inactive = no such curve, though single readings can be large; an effect the other way counts as inactive or inconclusive. Potency is read from the fitted curve at half-maximal effect.

What do the screens show for `Cc1cccc(NC(=O)c2cc3c(=O)n4ccccc4nc3n2C)c1C`?
Abeta rescue: inactive; TDP43 rescue: inconclusive; FUS yeast rescue: inactive

How did CSCCC(c1nnnn1-c1ccc2c(c1)OCCO2)N1CCC(n2c(=O)[nH]c3ccccc32)CC1 (stereo not given) do in these assays?
Abeta rescue: inactive; aSyn rescue: 1%; TDP43 rescue: 12%; FUS yeast rescue: 25µM*

How did O=C(Nc1ccccn1)NC12CC3CC(CC(C3)C1)C2 do in these assays?
Abeta rescue: inactive; aSyn rescue: -7%; TDP43 rescue: 3.2µM*; FUS yeast rescue: inactive

How did O=C1CCN(C(=O)CCCn2c(=O)oc3ccccc32)CC1 do in these assays?
Abeta rescue: inactive; aSyn rescue: 1%; TDP43 rescue: 2%; FUS yeast rescue: inactive

What do the screens show for `Cc1cccc(C)c1NC(=O)c1cccn(Cc2ccc3c(c2)OC(F)(F)O3)c1=O`?
Abeta rescue: inactive; aSyn rescue: 1%; TDP43 rescue: 20µM*; FUS yeast rescue: inconclusive

Results for Cc1ccc(-c2nc(CN3C(=O)CN=C(c4ccccc4)c4ccccc43)c(C)o2)cc1 ?
Abeta rescue: inactive; TDP43 rescue: 5%[9.22 µM]; FUS yeast rescue: inactive

How did CCC(C)C1NC(=O)C2CCCN2C(=O)C(CC(C)C)OC(=O)CCNC(=O)C(C)N(C)C(=O)C(C(C)C)N(C)C1=O (stereo not given) do in these assays?
Abeta rescue: inactive; aSyn rescue: -3%; TDP43 rescue: -15%

How did CCOC(=O)CC[C@@H]1CC[C@]2(CCCN(Cc3ccncc3)C2)O1 do in these assays?
FUS yeast rescue: inactive

How did Fc1c(F)c(F)c(N2CCNCC2)c(F)c1F do in these assays?
Abeta rescue: inactive; aSyn rescue: 11%; TDP43 rescue: -19%; FUS yeast rescue: inactive

Results for CC(C)(O)[C@H]1O[C@H]2CC[C@@]3(C)[C@@](O)(CC[C@H]4Cc5c([nH]c6ccccc56)[C@@]43C)C2=CC1=O ?
Abeta rescue: inconclusive; aSyn rescue: 3%; TDP43 rescue: 22µM*; FUS yeast rescue: inconclusive

What do the screens show for `Cc1cccc(-n2c(/C=C/c3cn(C)c4ccccc34)nc3ccccc3c2=O)c1`?
Abeta rescue: inactive; TDP43 rescue: 16%; FUS yeast rescue: inactive

Results for CC(C)CC(NC(=O)CCCNC(=O)CCC(=O)OC1O[C@H]2OC3(C)CC[C@H]4[C@H](C)CCC(C1C)C24OO3)C(=O)O (stereo not given in full) ?
Abeta rescue: inactive; aSyn rescue: -2%; TDP43 rescue: 20µM*; FUS yeast rescue: inactive

Results for C[C@]12CC[C@@H](O)C[C@@H]1CC[C@@H]1[C@@H]2CC[C@]2(C)C(=O)CC[C@@H]12 ?
Abeta rescue: inactive; aSyn rescue: 1%; TDP43 rescue: 18µM*; FUS yeast rescue: inactive

How did N#CCC[C@@H]1CC[C@]2(CCCN(Cc3ccncc3)C2)O1 do in these assays?
FUS yeast rescue: inactive

How did CCOC(=O)CC[C@@H]1CC[C@]2(CCCN(Cc3ccccn3)C2)O1 do in these assays?
FUS yeast rescue: inactive

What do the screens show for `Cc1ccc(N=C(/N=C(\N)N[N+](=O)[O-])Nc2ccc(C)cc2)cc1`?
Abeta rescue: inactive; aSyn rescue: -3%; TDP43 rescue: -12%; FUS yeast rescue: inactive

How did C/C(=N\NC(N)=S)C12CC3CC(CC(C3)C1)C2 do in these assays?
Abeta rescue: inconclusive; aSyn rescue: 6%; TDP43 rescue: 14µM*; FUS yeast rescue: inactive

Results for CC(=O)O/C(=C1\CC2C3CC=C4CC(OC(C)=O)CCC4(C)C3CCC2(C)C1=O)C(F)(F)F (stereo not given) ?
Abeta rescue: inactive; aSyn rescue: 13µM*; TDP43 rescue: inconclusive

How did C[C@]12Cc3cn4c(nc3C=C1CCC1C2CC[C@@]2(C)[C@H]1CC[C@@]2(O)C#N)nc1ccccc14 (stereo not given in full) do in these assays?
aSyn rescue: 19%

What do the screens show for `CC(=O)c1cn(CCCOc2ccccc2)c2ccccc12`?
Abeta rescue: inactive; aSyn rescue: 14%; TDP43 rescue: 11µM*; FUS yeast rescue: inactive

Results for O=S(=O)(NC1CCCCCCC1)OCC(Cl)(Cl)Cl ?
Abeta rescue: inactive; aSyn rescue: -16%; TDP43 rescue: 35µM*; FUS yeast rescue: inactive

How did CN(CC1COc2ccccc2O1)c1nc(-c2cccnc2)nc2ccccc12 (stereo not given) do in these assays?
Abeta rescue: inactive; aSyn rescue: -16%; TDP43 rescue: 8.9µM*; FUS yeast rescue: inactive

Results for Cc1c(Cl)ccc2sc(N3CCN(C(=O)CCS(=O)(=O)c4ccc(F)cc4)CC3)nc12 ?
Abeta rescue: inactive; TDP43 rescue: 18µM*; FUS yeast rescue: inconclusive

What do the screens show for `CCc1ccccc1NC(=O)c1cccn(Cc2ccccc2F)c1=O`?
Abeta rescue: inactive; aSyn rescue: 2%; TDP43 rescue: 24%; FUS yeast rescue: inactive

Results for CCOC(=O)[C@]12Cc3cc4ccccc4cc3[C@H]1N(Cc1ccccc1)C(=O)c1cc(OC)ccc12 ?
Abeta rescue: inactive; aSyn rescue: -72%; TDP43 rescue: -69%; FUS yeast rescue: inconclusive

Results for CC(C)(C)C(=O)C(Oc1ccc(Cl)cc1)n1cncn1 (stereo not given) ?
Abeta rescue: inactive; aSyn rescue: inconclusive; TDP43 rescue: 11µM*; FUS yeast rescue: inactive

What do the screens show for `COc1ccc(Nc2nc(N)nc(CSc3nc4ccccc4s3)n2)cc1`?
Abeta rescue: inactive; TDP43 rescue: 20µM*; FUS yeast rescue: inconclusive

How did CSCCC(c1nnnn1C(C)(C)C)N1CCC2(CC1)C(=O)NCN2c1ccccc1 (stereo not given) do in these assays?
Abeta rescue: inactive; aSyn rescue: 4%; TDP43 rescue: 0%; FUS yeast rescue: inactive

What do the screens show for `O=C(Nc1ccc2c(c1)OCCO2)c1cccn(Cc2ccccc2)c1=O`?
Abeta rescue: inactive; TDP43 rescue: 20µM*; FUS yeast rescue: inactive

What do the screens show for `COc1ccc(/C=N/N=C(/N)N[N+](=O)[O-])c(OC)c1`?
Abeta rescue: inactive; aSyn rescue: 1%; TDP43 rescue: 14%; FUS yeast rescue: inactive

Results for O=C1NC(=S)NC(=O)C1=Cc1ccc(OCc2ccccc2)cc1 ?
Abeta rescue: inconclusive; aSyn rescue: -67%; TDP43 rescue: 18µM*; FUS yeast rescue: inactive

How did Cc1ccccc1CS(=O)(=O)Cc1ccc(C(=O)N2CCC3(CC2)OCCO3)o1 do in these assays?
Abeta rescue: inactive; aSyn rescue: 3%; TDP43 rescue: -7%; FUS yeast rescue: inactive

Assay outcomes (PubChem BioAssay)
